Results filed as inconclusive are left out. Activity calls are given as the source filed them. Unless noted, calls come from the whole dose curve; as a rule, active = well fitted curve in the direction sought with a large enough effect in the repeat runs; inconclusive = weak or mixed curves; inactive = no such curve, though single readings can be large; an effect the other way counts as inactive or inconclusive.
Legend:
[1] = qHTS assay to identify small molecule agonists of the sonic hedgehog signaling (Shh) pathway - cell viability counter screen (AID 1259366); note: nearly all actives have a fitted effect of over 50% in size; note: potency is the fitted concentration of half-maximal effect
How it was run: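 Same-well cytotoxicity read. Gli1-Luc reporter 3T3 cells; compounds 24hr, 37C/5% CO2; CellTiter-Fluor fluorescence.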

[2] = qHTS assay to identify small molecule antagonists of the sonic hedgehog signaling (Shh) pathway - cell viability counter screen (AID 1259367); note: nearly all actives have a fitted effect of over 55% in size; note: potency is the fitted concentration of half-maximal effect
How it was run: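 Using CellTiter-Fluor, viability of Gli1-Luc reporter 3T3 cells is read by fluorescence in the wells used for the Shh luciferase assay. Treatment lasts 23 hr with conditioned medium, then reagent 1 hr at 37C.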

[3] = qHTS assay to identify small molecule agonists of the sonic hedgehog signaling (Shh) pathway (AID 1259368; calls by dose curve;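 note: NIH/3T3-derived 3T3Gli1-Luc cells carrying a stable Gli1-driven firefly luciferase reporter; series mostly up to about 92 µM; nearly all actives have a fitted effect of over 15% in size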)
How it was run: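 Steps: seed 3T3 Gli1-Luc cells, incubate 4 hr at 37 C, pin-transfer compounds in DMSO alongside a positive control, incubate 24 hr, add luciferase detection reagent, wait 30 min at room temperature, read luminescence.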

[4] = qHTS assay to identify small molecule antagonists of the sonic hedgehog signaling (Shh) pathway (AID 1259369; calls by dose curve; note: nearly all actives have a fitted effect of over 45% in size; note: potency is the fitted concentration of half-maximal effect)
How it was run: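 Inhibition of Shh signalling is measured as reduced Gli1-response-element firefly luciferase output in an NIH/3T3-derived stable reporter clone stimulated with conditioned medium for 24hr.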

[5] = target: Estrogen receptor beta (Homo sapiens) (UniProt Q92731); experiment: qHTS assay to identify small molecule agonists of the estrogen receptor beta (ER-beta) signaling pathway (AID 1259377; active = well fitted activation curve with a large enough effect in the signal ratio in the repeat runs, not every such curve was filed as active; the % refers to the signal ratio)
Sequence of Estrogen receptor beta (Homo sapiens) (Q92731 whole entry, looked up): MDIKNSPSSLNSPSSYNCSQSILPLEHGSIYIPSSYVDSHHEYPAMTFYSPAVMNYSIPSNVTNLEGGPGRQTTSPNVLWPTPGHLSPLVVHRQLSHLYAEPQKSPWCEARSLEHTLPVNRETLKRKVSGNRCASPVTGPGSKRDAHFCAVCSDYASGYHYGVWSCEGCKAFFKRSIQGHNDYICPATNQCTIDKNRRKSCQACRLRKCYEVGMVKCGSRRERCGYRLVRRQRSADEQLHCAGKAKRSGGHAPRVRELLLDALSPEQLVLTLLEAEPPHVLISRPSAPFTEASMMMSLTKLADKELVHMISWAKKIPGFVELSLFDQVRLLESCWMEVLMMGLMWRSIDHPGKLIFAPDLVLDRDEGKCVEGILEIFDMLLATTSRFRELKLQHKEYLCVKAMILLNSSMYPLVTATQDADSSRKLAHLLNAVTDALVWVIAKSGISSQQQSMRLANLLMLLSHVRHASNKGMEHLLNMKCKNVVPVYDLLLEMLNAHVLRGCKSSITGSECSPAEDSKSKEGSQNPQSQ
How it was run: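 Read-out: beta-lactamase FRET fluorescence. Cell line: ER-beta-UAS-bla HEK293T in 2% charcoal-stripped FBS. Exposure: 16 hr at 37C. Substrate step: 2 h at room temperature.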

[6] = target: Estrogen receptor beta (Homo sapiens) (UniProt Q92731); experiment: qHTS assay to identify small molecule antagonists of the estrogen receptor beta (ER-beta) signaling pathway (AID 1259378; active = well fitted inhibition curve with a large enough effect in the signal ratio in the repeat runs, not every such curve was filed as active; the % refers to the signal ratio; note: potency is the fitted concentration of half-maximal effect)
How it was run: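 Antagonist mode: compounds added to beta-lactamase reporter HEK293T ER-beta-UAS cells stimulated with E2 (1nM final), 16 hr at 37C. LiveBLAzer B/G FRET substrate, 2 hours room temperature, fluorescence read-out.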

[7] = qHTS assay to identify small molecule agonists of the androgen receptor (AR) signaling pathway in the presence of an antagonist - cell viability counter screen (AID 1259379);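 note: MDA-kb2 human breast cancer cells carrying an MMTV luciferase reporter; series mostly up to about 92 µM; nearly all actives have a fitted effect of over 25% in size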
How it was run: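 Fluorescence from CellTiter-Fluor, added after 15 hr and read 1 hr later, gave cell viability. Cells were MDA-kb2 exposed to compounds (15 concentrations) in the presence of 3.0uM nilutamide at 37C, 0% CO2.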

[8] = qHTS assay to identify small molecule HDAC inhibitors - cell viability counter screen (AID 1259365); note: series mostly up to about 92 µM; nearly all actives have a fitted effect of over 50% in size
How it was run: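 After overnight seeding at 1,500 cells per well, wild-type HCT-116 cultures took up compounds in DMSO for 2hr at 37 C. Viable cell content came from luminescence with CellTiter-Glo.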

Measured: Potency

NCc1cccc(C2CCN(C(=O)c3ccc(C#Cc4ccccc4F)o3)CC2)c1
active: [1] 30.6 µM | [2] 24.3 µM | [4] 6.11 µM | [6] 54.5 µM
inactive: [3] | [5]

CCOC(=O)C1=NN(c2ccc(Cl)cc2Cl)C(C)(C(=O)OCC)C1 (stereo not drawn)
inactive: [1] | [2] | [3] | [5] | [7]

C=CC(C)(C)O
not listed: [6] | [8]
inactive: all other assays above

NCc1ccco1
inactive: all assays above

Nc1c(Br)cc([N+](=O)[O-])cc1Br
not listed: [3]
inactive: all other assays above

C=C1CC[C@H]2O[C@]2(C)CC[C@@H]2[C@@H]1CC2(C)C
not listed: [6]
inactive: all other assays above

CC(C)C(=O)C(C)C
not listed: [8]
inactive: all other assays above

N#CCCOCCC#N
inactive: [1] | [2] | [3] | [5] | [7]

[Cl][Sc]([Cl])[Cl]
inactive: [2] | [3] | [4] | [7]

CC1(C)[C@H]2CC[C@]1(C)C(=O)C2
inactive: [8] | [2] | [3] | [6] | [7]

Cc1c(Cl)c(=O)oc2cc(O)ccc12
active: [4] 34.4 µM
inactive: [8] | [3]

Source: PubChem BioAssay (Tox21)
